Reference: PubChem BioAssay (EPA / NIEHS)
Several values for one entry are separate records, joined by “and”; a condition that tells them apart may be missing. Identical values can stand only once. Some compounds were tested as several samples or in several runs, with calls that do not always agree. Activity calls are given as the source filed them. The calls were made as follows: active = hit-call score of the fitted dose curve at least 0.9, where 1 is the maximum; inactive = score below 0.9.

The compounds below were run against Myc proto-oncogene protein (Homo sapiens) (UniProt P01106) (assay: ATG_Myc_CIS: Attagene CIS-FACTORIAL HepG2 Assay for human Myelocytomatosis (Myc) Proto-Oncogene Transcription Factor (AID 2282990)). Conditions: HepG2, Attagene cis-reporter transcription factor activity; actives raise or lower the signal.
Myc proto-oncogene protein (Homo sapiens), sequence (P01106 whole entry, looked up): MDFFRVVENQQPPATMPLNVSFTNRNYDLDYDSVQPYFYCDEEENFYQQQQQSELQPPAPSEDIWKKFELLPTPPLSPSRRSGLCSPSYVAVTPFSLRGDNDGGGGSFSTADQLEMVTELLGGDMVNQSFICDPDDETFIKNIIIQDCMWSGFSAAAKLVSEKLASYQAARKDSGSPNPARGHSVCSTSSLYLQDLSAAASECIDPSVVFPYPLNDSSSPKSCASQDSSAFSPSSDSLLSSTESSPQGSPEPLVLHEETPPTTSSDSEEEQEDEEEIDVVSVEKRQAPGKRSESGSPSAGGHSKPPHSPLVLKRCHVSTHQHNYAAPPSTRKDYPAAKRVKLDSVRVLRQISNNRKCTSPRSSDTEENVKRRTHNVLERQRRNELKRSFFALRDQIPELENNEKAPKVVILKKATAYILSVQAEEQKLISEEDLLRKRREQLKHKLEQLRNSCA
Protocol: ATG_CIS is a cell-based, multiplexed-readout assay that uses HepG2, a human liver cell line, with measurements taken at 24 hours after chemical dosing in a 24-well plate.ATG_Myc_CIS is one of 52 assay component(s) measured or calculated from the ATG_CIS assay. It is designed to make measurements of mRNA induction, a form of inducible reporter, as detected with fluorescence intensity signals by Reverse transcription polymerase chain reaction (RT-PCR) and Capillary electrophoresis technology.Data from the assay component ATG_Myc_CIS was analyzed into 1 assay endpoint. This assay endpoint, ATG_Myc_CIS, was analyzed with bidirectional fitting relative to DMSO as the negative control and baseline of activity. Using a type of inducible reporter, measures of mRNA for gain or loss-of-signal activity can be used to understand the reporter gene at the transcription factor-level as they relate to the gene MYC. Furthermore, this assay endpoint can be referred to as a primary readout, because this assay has produced multiple assay endpoints where this one serves a reporter gene function. To generalize the intended target to other relatable targets, this assay endpoint is annotated to the dna binding intended target family, where the subfamily is basic helix-loop-helix leucine zipper.
Human liver HepG2 cells are transiently transfected with multiple reporter transcription units (MRTUs) in 6-well plates using FuGene 6 reagent (Roche; 3 ml FuGene/1 mg DNA). The MRTU constructs are regulated by a cis-regulating element (promoter). […] A major difference between the CIS and TRANS system is that in CIS activities of endogenous TFs are measured, whereas the TRANS assay evaluates changes in activities of exogenous, chimeric NR-Gal4 proteins. […] At the end of 24 hour incubation, total RNA was isolated using TriZol reagent (Invitrogen). The isolated RNA is then reverse-transcribed using oligo(dT) primer and Mo-MLV reverse transcriptase (Invitrogen) with DNAse I (Ambion) treatment for 30 min. The one-tenth of the produced cDNA was amplified by PCR using Taq DNA polymerase (Invitrogen) and two reporter sequence-specific primers. The PCR products were fluorescently labeled by primer extension with 6-arboxyfluorescein (6-FAM) 5'-labeled reporter sequence-specific primer (2 min at 95 C, 20 s at 68 C and 10 min at 72 C) and these products were digested with 5U of HpaI (New England Biolabs) for 2h at 37 C. The fragments were purified using Qiaquick PCR columns (Qiagen), analyzed on an ABI 3130xL genetic analyzer (Applied Biosystems) with peak positions identified by using a set of X-rhodamine (ROX)-labeled MapMarker1000 molecular weight standards (BioVentures). The raw capillary electrophoresis data was processed using Attagraph software (Attagene).

Compound | outcome | AC50
CCCCCC(=O)O[C@]1(C(C)=O)CC[C@H]2[C@@H]3CCC4=CC(=O)CC[C@]4(C)[C@H]3CC[C@@]21C | inactive | 
OCCN1CCOCC1 | inactive | 
O=C(O)CS | inactive | 
S=c1[nH][nH]c(=S)s1 | inactive | 
O=c1cc(-c2ccc(O)cc2)oc2cc(O)cc(O)c12 | inactive | 
Nc1ccc(N)c([N+](=O)[O-])c1 | inactive | 
C=C(C)C(=O)OCCN(C)C | inactive | 
CC1=CC[C@@H]2C[C@H]1C2(C)C | inactive | 
CC(=O)c1ccc(C)cc1 | inactive | 
O=Cc1ccccc1O | inactive | 
OC[C@H]1O[C@@H](O[C@H]2[C@H](O)[C@@H](O)[C@H](O)O[C@@H]2CO)[C@H](O)[C@@H](O)[C@H]1O | inactive | 
CCCCCC#CC(=O)OC | inactive | 
CC1(C)CC(=O)CC(C)(C)N1 | inactive | 
Cc1ccccc1S |  | 45 µM (active)
O=C(O)c1ccco1 | inactive | 
CCCCCCCCCCCCOCCOS(=O)(=O)O | inactive | 
CNC(=C[N+](=O)[O-])NCCSCc1ccc(CN(C)C)o1 | inactive | 
C1=COCCC1 | inactive | 
CC(C)CCOC(=O)CC(C)C | inactive | 
O=C(O)c1cc2ccccc2cc1O | inactive | 

Compound | outcome | AC50
C=CC(=O)OCCCCCC | inactive | 
O=S(=O)(O)CCCN1CCOCC1 | inactive | 
CC1=CC(C)C(C=O)C(C)C1 (stereo not given) (tested in a mixture with another compound) | inactive | 
CCCCCCCCCCCCS | inactive | 
CCCCOC(=O)C(C)OC(=O)CCC (stereo not given) | inactive | 
C=C(C)C(=O)OCCC[Si](OC)(OC)OC | inactive | 
CCOC(=O)COC(=O)c1ccccc1C(=O)OCC | inactive | 
Cc1ccncc1 | inactive | 
CC(=O)c1cccnc1 | inactive | 
CN(C)C | inactive | 
CN(C)C(=O)Nc1ccccc1 | inactive | 
C#C[C@]1(O)CC[C@H]2[C@@H]3CCc4cc(O)ccc4[C@H]3CC[C@@]21C | inactive | 146 µM (active) and 61.6 µM (active)
CC(O)CN (stereo not given) | inactive | 
CC(=O)N(C)C | inactive | 
c1ccc2scnc2c1 | inactive | 
CCCCCCC(C)O (stereo not given) | inactive | 
CCCCCCOc1ccc(O)cc1 | inactive | 
CC(=O)CC(=O)N(C)C | inactive | 
CC(O)CNCC(C)O (stereo not given) | inactive | 
